# Records with an inconclusive call do not appear. A call without a number means that no potency is given here. Calls of active or inactive are those of the source. Calls follow the shape of the dose curve; as a rule, active = well fitted inhibition curve with a large enough effect; inconclusive = small, poorly fitted or top-dose-only effect; inactive = no such curve, though single readings can be large or run the other way.
# Experiment: qHTS assay for measurement of the activity of small molecule inhibitors on Zika virus induced Caspase-3 activity in human iPSC derived neural progenitor cells (hNPCs) (AID 1224857); also: nearly all actives have a fitted effect of over 65% in size
# Details: hNPCs ZIKV-induced caspase-3/7, Caspase-Glo luminescence, 6 h; series mostly up to 45.7 µM
# Excerpt: National Center for Advancing Translational Sciences [NCATS]
# Johns Hopkins University School of Medicine
# Increase in the Caspase-3 activity indicates an activation of apoptosis cell death pathway caused by Zika virus infection in certain types of neuronal cells including human neural progenitor cells (hNPCs), astrocytes, and astrocytoma cell line (SNB-19). This cell-based caspase-3 activity assay measures the increased caspase-3 activity in the human iPSC derived neural progenitor cells (hNPCs) after a 6-hour Zika virus infection with a luminescence readout. A decrease in the luminescence signal in this assay by small molecule treatment indicates an inhibitory effect of that small molecule on the Zika virus induced caspase-3 activity that may correlate with its effect on reduction of Zika virus caused cell death.
# The medium for hNPCs consists of DMEM/F12, N2 supplement (ThermoFisher, Cat.# 17502048), NEAA (ThermoFisher, Cat. # 11140050), 2 ug/ml heparin, 2 uM cyclopamine, and B27 (ThermoFisher, Cat. # 17504044). A Caspase-Glo 3/7 assay kit (catalog number G8092; Promega, Madison, WI) was used to detect caspase-3 activity induced by Zika virus infection in human cells. The reagent mixture was reconstituted as described in the protocol from the manufacturer. Polystyrene tissue culture treated and PDL coated white plates were obtained from Greiner Bio-One (Monroe, NC). Cells were seeded in 384- or 1536-well assay plates and cultured at 37 C with 5% CO2 for 16 to 20 hours. The typical cell seeding density in the 1536-well plate assay is 350 cells/well in 3 ul medium for hNPCs in tissue culture treated plates. Compounds were added to cells and incubated for one hour before addition of ZIKV solution to cells (2 FFU/cell). After incubation at 37 C with 5% CO2 for 6 hours, the reagent mixture of Caspase-Glo 3/7 assay kit was added to each well, followed by incubation at room temperature for 30 minutes. The luminescence intensity of the assay plates was measured using a ViewLux plate reader (PerkinElmer). Data were normalized by using the cell-containing wells without ZIKV as a negative control (0% induction of caspase 3/7 activity) and wells containing ZIKV infected cells (Caspase-3 activity induced) as a positive control (100% induction of caspase 3 activity). The percentage inhibitions of the increased Caspase-3 activity by small molecule inhibitors were then calculated.
# Potency is read from the fitted curve at half-maximal effect.
row,Structure (SMILES),Potency
1,CC(=O)c1c(C)c2cnc(Nc3ccc(N4CCNCC4)cn3)nc2n(C2CCCC2)c1=O,inactive
2,CC=C1NC(=O)[C@H]2CSSCCC=C[C@H](CC(=O)N[C@H](C(C)C)C(=O)N2)OC(=O)[C@H](C(C)C)NC1=O,inactive
3,Clc1cccc(-c2nnnn2Cc2cccnc2)c1Cl,inactive
4,O=c1[nH]c(=O)n(C2CCCO2)cc1F (stereo not given),inactive
5,O=C(Cc1ccc(-c2ccc(OCCN3CCOCC3)cc2)cn1)NCc1ccccc1,inactive
6,CCCCCN(CCC12CC3CC(CC(C3)C1)C2)C(=O)NCCCc1ccncc1,inactive
7,CC(=O)Nc1nc(C)c(-c2ccc(Cl)c(S(=O)(=O)NCCO)c2)s1,inactive
8,COc1cc(-c2nn(C3CCC(N4CCN(C(C)=O)CC4)CC3)c3ncnc(N)c23)ccc1NC(=O)c1cc2ccccc2n1C (stereo not given),inactive
9,Clc1cccc(-n2nnnc2NCc2ccccc2Oc2ccccn2)c1Cl,inactive
10,O=C(c1ccc(Nc2nccc(-c3cc4ccccc4s3)n2)cc1)N1CCC(N2CCCC2)CC1,inactive
11,CNc1nccc(-c2cccnc2Oc2cc(C(=O)Nc3cccc(C(F)(F)F)c3)ccc2C)n1,inactive
12,CC=CC1=C(C(=O)O)N2C(=O)[C@H](NC(=O)[C@H](N)c3ccc(O)cc3)[C@@H]2SC1,inactive
13,CC1(C)O[C@@H]2C[C@@H]3[C@H]4C[C@@H](F)C5=CC(=O)C=C[C@]5(C)[C@@]4(F)[C@@H](O)C[C@]3(C)[C@]2(C(=O)CO)O1,inactive
14,Cc1ccc(C(N)=O)cc1Nc1nccc(-c2cn(C(C)C)c3cnccc23)n1,inactive
15,C[C@@H]1COC(Nc2ccc3ncnc(Nc4ccc(OCc5nccs5)c(Cl)c4)c3c2)=N1,inactive
16,Nc1ccn([C@@H]2O[C@H](CO)[C@H](O)C2(F)F)c(=O)n1,inactive
17,Cn1c(CNc2ccc(C(=N)N)cc2)nc2cc(C(=O)N(CCC(=O)O)c3ccccn3)ccc21,inactive
18,CCCCOc1c(C(=O)c2c(F)cc(C)cc2F)cnc2n[nH]cc12,inactive
19,COc1cc(OC2CCN(C)CC2)ccc1Nc1ncc2c(n1)n(C1CCCC1)c(=O)n2C,inactive
20,NC(=O)c1cccc2cn(-c3ccc([C@@H]4CCCNC4)cc3)nc12,inactive

row,Structure (SMILES),Potency
1,COc1cc(Nc2ncc(F)c(Nc3ccc4c(n3)N(COP(=O)(O)O)C(=O)C(C)(C)O4)n2)cc(OC)c1OC,inactive
2,Cc1coc2c1C(=O)C(=O)c1c-2ccc2c1CCCC2(C)C,inactive
3,Cc1cc(CN2CCN(c3c(Br)cnc4nc(-c5ccc(N6CCN(C)CC6)cc5)[nH]c34)CC2)no1,inactive
4,CC(C)c1cc(-c2n[nH]c(=O)n2-c2ccc3c(ccn3C)c2)c(O)cc1O,inactive
5,Cc1nc2cnc3ccc(C#Cc4cccnc4)cc3c2n1-c1ccc(C(C)(C)C#N)cc1,inactive
6,CN(C)CC(C)(C)CNc1nn2c(-c3ccccc3)nnc2cc1C1CCC1,inactive
7,O=c1[nH]nc(Sc2ncc([N+](=O)[O-])s2)n1-c1ccc2c(c1)OCCO2,23.5 µM (active)
8,CC(C)(O)c1cc2nc(-c3cnc(N)nc3)nc(N3CCOCC3)c2s1,inactive
9,O=C(O)CCCc1c[nH]c2ccccc12,inactive
10,O=C1CCC[C@@H]2[C@H]3CCC[N+]4([O-])CCC[C@@H](CN12)[C@@H]34 (stereo not given in full),inactive
11,COc1cc2ncnc(Nc3ccc(F)c(Cl)c3)c2cc1NC(=O)C=CCN1CCCCC1,inactive
12,O=C(O)Cn1nnc(-c2cc(N3CCC(Oc4cc(F)ccc4Br)CC3)no2)n1,inactive
13,C#Cc1cccc(Nc2ncnc3cc(OC)c(OCCCCCCC(=O)NO)cc23)c1,inactive
14,CCN(CC)CCCCNc1ncc2cc(-c3cc(OC)cc(OC)c3)c(NC(=O)NC(C)(C)C)nc2n1,inactive
15,CC[C@@H]1C(=O)N(C)c2cnc(Nc3ccc(C(=O)NC4CCN(C)CC4)cc3OC)nc2N1C1CCCC1,inactive
16,c1cc(-c2cnn3cc(-c4ccc(OCCN5CCCCC5)cc4)cnc23)ccn1,inactive
17,Cc1cn(-c2cc(NC(=O)c3ccc(C)c(Nc4nccc(-c5cccnc5)n4)c3)cc(C(F)(F)F)c2)cn1,inactive
18,COc1cc2c(NC3CCN(C(C)C)CC3)nc(C3CCCCC3)nc2cc1OCCCN1CCCC1,inactive
19,C[C@H]1C[C@@H]2[C@@H]([C@@H](O)C[C@@]3(C)[C@H]2CC[C@]3(O)C(=O)CO)[C@@]2(C)C=CC(=O)C=C12,inactive
20,CN(C)CC=CC(=O)Nc1cc2c(Nc3ccc(F)c(Cl)c3)ncnc2cc1O[C@H]1CCOC1,inactive
